Screening data: PubChem BioAssay, National Center for Advancing Translational Sciences (NCATS)
FBPA Giardia inh: qHTS Assay for Inhibitors of Fructose-1,6-bisphosphate Aldolase from Giardia Lamblia | A8B2U2 | purified Giardia FBPA | Potency, µM (highest dose often 59.6 µM), for inactives: at the top dose activity, negative = inhibition, usual class: inhibitors | 290,000 compounds, 0.71% hits; note: potency is the fitted concentration of half-maximal effect; nearly all actives have a fitted effect of over 55% in size
Target sequence (A8B2U2 whole entry, looked up): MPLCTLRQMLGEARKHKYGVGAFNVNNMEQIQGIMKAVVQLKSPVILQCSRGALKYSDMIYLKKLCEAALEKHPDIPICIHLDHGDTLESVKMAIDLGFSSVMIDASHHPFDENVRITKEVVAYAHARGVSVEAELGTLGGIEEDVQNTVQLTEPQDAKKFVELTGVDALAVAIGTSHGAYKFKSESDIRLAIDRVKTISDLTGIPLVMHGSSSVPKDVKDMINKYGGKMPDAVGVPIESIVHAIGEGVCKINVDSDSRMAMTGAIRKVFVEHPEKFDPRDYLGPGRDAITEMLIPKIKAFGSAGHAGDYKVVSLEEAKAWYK
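Giardia FBPA (40 nM reagent) was preincubated 10 min at RT with compound (up to 57.5 uM final), then substrate plus GAPDH/TPI/NAD/arsenate coupling system with diaphorase/resazurin was added; resorufin fluorescence (525/598 nm) was read after 20 min.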
RE007 growth inh: qHTS Assay for Inhibitors of the HIV-1 protein Vpr; Potency, µM (highest dose often 92.2 µM), without a hit: at the top dose activity change, negative = less growth, hits mostly inhibitors; 360,000 compounds, 0.21% hits; S. pombe RE007 Vpr strain, BacTiter-Glo ATP luminescence, 24 h; active = well fitted falling curve with a large enough effect; inconclusive = small, poorly fitted or top-dose-only effect; inactive = no such curve, though single readings can be large or run the other way; note: potency is the fitted concentration of half-maximal effect; nearly all actives have a fitted effect of over 50% in size
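Fission yeast strain RE007, carrying one chromosomally integrated HIV-1 vpr copy, was seeded at OD 0.01 in PMG+AL medium with 23 nL pinned compound. After 24 h at 30 °C and 99% humidity, viability was read by BacTiter-Glo luminescence.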
HCMV antiviral: qHTS Assay for inhibitors of the human cytomegalovirus (HCMV). HFF cells, HCMV-luciferase reporter, 72 h; stronger effect = lower value. activity change, negative = inhibition, % at 57.5 µM. 410,000 compounds, 4.5% hits; in the data active = activity change below about -60%; inconclusive = no clear call, values can overlap the other calls; inactive = above about -39%
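HFF cells seeded 16 h at 37C, treated with compounds, infected with luciferase-reporter HCMV at MOI 1 PFU/cell; luciferase read at 72 h post infection, normalized to buffer-only and Salinomycin controls.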
Sm TGR inh: qHTS Assay for the Inhibitors of Schistosoma Mansoni Peroxiredoxins | Schistosoma mansoni thioredoxin glutathione reductase (TGR), Q962Y6 | purified TGR, DTNB reduction, TNB absorbance 405 nm | Potency, µM (top dose mostly 114 µM), inactives show at the top dose activity change, negative = inhibition, hits mostly inhibitors | 360,000 compounds, 3% hits | AID 485364, 2010; note: potency is the fitted concentration of half-maximal effect; nearly all actives have a fitted effect of over 60% in size
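First, TGR (20 nM dispensed) and NADPH were mixed with compound. Second, a 15 min room-temperature incubation followed. Third, further NADPH and then DTNB were added to start the reaction. Finally, TNB absorbance was monitored kinetically.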
Tb PYK inh: qHTS of Trypanosoma Brucei Inhibitors | Potency, µM (titrated, usually from 76.8 µM), for inactives: top-dose activity, negative = inhibition, hits mostly inhibitors | TbPYK enzyme, Kinase-Glo Plus ATP luminescence, 45 min | 410,000 compounds, 0.12% hits; note: potency is the fitted concentration of half-maximal effect; nearly all actives have a fitted effect of over 50% in size
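Assay buffer: 50 mM TEA pH 7.2, 100 mM KCl, 10 mM MgCl2, 0.05% BSA, 0.01% Tween-20. Pyruvate kinase from T. brucei plus substrate met compound, then ADP (130 uM final). Luminescence was read post 45 min RT.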
FMDV inh: High Throughput Screening for Foot and Mouth Disease Virus Antivirals; FMDV antiviral cell-based qHTS; Potency, µM (doses to about 57.9 µM), inactives show at the highest dose activity change, negative = inhibition, usual class: inhibitors; 410,000 compounds, 1.2% hits; AID 1159524, 2015; calls by dose curve; tested in HEK293T cells; note: read-out not given here; potency is the fitted concentration of half-maximal effect; nearly all actives have a fitted effect of over 45% in size
* = called active by the depositor; ? = inconclusive; / = no result shown; + = active, no number; ! = not confirmed by another sample; [ ] = dose if it differs, or a comment. This is a sample that favours compounds with a hit; in the whole collection about 7.7% have one here. Unless noted, calls come from the whole dose curve; as a rule, active = well fitted curve in the direction sought with a large enough effect; inconclusive = small, poorly fitted or top-dose-only effect, or another doubt; inactive = no such curve, though single readings can be large; an effect the other way counts as inactive or inconclusive. % is set by controls: 0 for no effect and ±100 for the full control effect.

SMILES | FBPA Giardia inh | RE007 growth inh | HCMV antiviral | Sm TGR inh | Tb PYK inh | FMDV inh
Cc1ccc2[nH]c(C(=O)N3CCc4c(cnc(C)c4CNC(=O)c4ccccc4F)C3)cc2c1 | / | / | / | / | / | -6%
CCCCCCCC(=O)N[C@H]1CC[C@@]23CCCN2C(=O)CCC[C@H]3[C@H]1Cc1ccccc1 | / | / | 1 | / | / | /
COC(=O)C1=C(C)N(Cc2ccccc2)[C@]23O[C@](C(=O)OC)(C(=O)N2C1c1ccccc1)C(C(=O)OC)=C3C(=O)OC (stereo partly specified) | 2%[12.9 µM] | / | / | / | / | /
COCCn1c(=O)[nH]c2cc(C(=O)N3CCN(c4ccc(Cl)cc4)CC3)ccc2c1=O | -7% | 21% | -23 | 3% | 2% | 16µM*!
O=C(CC1C(=O)NCCN1Cc1ccccc1C(F)(F)F)NC1CCCC1 (stereo unspecified) | -19% | -12% | 33 | 40µM* | -6% | 0%
O=C(c1cnc(N2CCN(c3ncccn3)CC2)c2ccccc12)N1CCN(c2ccccn2)CC1 | 2% | 3% | ? | 0% | -2% | 28µM*
CCN(CC)S(=O)(=O)c1cc(NC(=O)CN2C(=O)NC(C)(c3ccccc3)C2=O)ccc1C (stereo unspecified) | -17% | -5% | 51 | 10% | -7% | -2%
CCOc1ccc(CCN2C(=O)C(=O)N([C@@H](Cc3ccc(O)cc3)CN3CCC[C@H]3CN3C(=O)C(=O)NC[C@@H]3Cc3ccccc3)C[C@@H]2Cc2ccc(O)cc2)cc1 | / | -17% | -23 | / | 4% | -5%
N#Cc1c(NC(=O)CSc2nnc(-c3ccco3)n2-c2ccccc2)sc2c1CCC2 | 0% | 10% | -39 | 56µM* | -4% | ?
COc1ccc(CC(=O)n2[nH]c(=O)c3ccccc3c2=O)cc1OC | 2% | 3% | 20 | 5% | 3% | 33%
O=C(Nc1ccccc1F)c1cnccn1 | 5% | 0% | -15 | 1% | -2% | 35%
CN(C)S(=O)(=O)N1CCC(Oc2ccc(C(=O)NCC(C)(C)CO)cc2)CC1 | 1% | 7% | -64* | 4% | 1% | 4%
C/C(=N/O)c1cccc(N2Cc3ccccc3C2)c1 | -12% | 1% | 24 | 22µM* | -2% | 29%
CN1c2ccccc2C(O)=C(C(=O)Nc2ccccc2)S1(=O)=O | -29% | 17% | 9 | 67% | -5% | -13%
CCN1CCN(CCNC(=O)CCCn2nc(C)c3c(C)n(-c4ccc(C)cc4)nc3c2=O)CC1 | / | ? | -67* | 2% | -1% | -2%
COc1ccc(S(=O)(=O)Nc2ccccc2)cc1 | / | 6% | 2 | / | -3% | 52%
Cc1cccc(OCC(=O)Nc2ccc3c(c2)nc(CCN2CCCCC2)n3C)c1 | -17% | 1% | -86* | -8% | 0% | -3%
Cc1cccc(C)c1NC(=O)Cn1c(=O)n(Cc2ccc(C(=O)NCc3ccco3)cc2)c(=O)c2sccc21 | / | / | -66* | -21% | 1% | -19%
NC(=O)CSc1nc2scc(-c3ccco3)c2c(=O)n1-c1ccccc1 | -13% | 8% | -9 | ? | ? | ?
Oc1ccc(C[C@@H]2CNCCN2CC2CCCCC2)cc1 | / | -1% | ? | -3% | -7% | -12%
Cc1ccc(C(=O)N2CCc3cc(CNC(=O)c4ccnn4C)ccc32)cc1 | / | / | -70* | 0% | -4% | ?
Cc1ccc(CNC(=O)CS(=O)Cc2nc(-c3cccs3)oc2C)cc1 (stereo unspecified) | -4% | -16% | 16 | 25µM* | -5% | 5%
COc1ccc(S(=O)(=O)c2cn(C)c3cc(N4CCOCC4)c(F)cc3c2=O)cc1 | / | / | -7 | -2% | -3% | -4%
Nc1nonc1-n1nnc(C(=O)N/N=C/c2cccc(Cl)c2)c1-c1cccs1 | / | -8% | + | -5% | 1% | -6%
C[C@H](CO)N1C[C@H](C)[C@@H](CN(C)C(=O)Nc2ccc(C(F)(F)F)cc2)Oc2c(NC(=O)Nc3ccccc3)cccc2C1=O | / | 14% | -17 | / | 1% | -12%
